Measurements from PubChem BioAssay AID1508600 (Functional Genomics Laboratory (NCATS/FGL), 2020).
The campaign covered roughly 53,000 sequences. About 3,700 (7%) were called active. The full list was thinned out, with actives kept by preference. A number with no mark means an inactive call.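 The calls were made as follows: active = gene knockdowns whose robust z-score for IL-1 alpha signal is at least 2 or at most -2, so actives lie on both sides; inactive = the rest.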

assay: Components of the Cytosolic LPS Sensing Pathway: Gene Identification via Genome-wide siRNA Screen; conditions: RAW264.7 macrophages, IL-1a HTRF, actives lie on both sides, screened at 100 nM (by protocol), cells primed 5 h with Pam3CSK4 first;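 also: robust z of the log signal after scaling to non-targeting control siRNA wells of the plate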
Summary of the method: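 RAW264.7 mouse macrophages reverse-transfected with single siRNAs (100 nM final) for 48h, primed with Pam3CSK4 for 5 hours, then transfected with LipidA for 24 hour. Supernatant IL-1a read by HTRF; values normalized to negative-control median, log-transformed robust z-scores.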

Sequence	z-score
GGAGCAGAUACAGAAGAUCTT against Pfdn2	-1.21
GGCACUUUCCCUAUAUUGUTT against Col26a1	-1.57
GGGCAAAUCCUUUAGUUUGTT against Siae	-0.62
GGCCAGAAGAUCUUCACCATT against Furin	0.449
GGCCACAAAGACUCUGUGATT against Aamp	-2.25 (active)
GCCCGGAAUAUAUAGCCCUTT against Hdac10	-0.706
GGCGACCACUUUGUCUACATT against Plekhg3	1.1
CGGCUAGAUGAUCCUACCUTT against Tsga13	-0.542
GCUCUUGACACUAGAGAUUTT against Ap1s3	0.0373
GGUCUUACCUUUUGAAAAATT against Mtbp	0.0999
CGCUGCUUUUCCUAGCAGATT against Orai1	0.194
GGAAGGGUCAGAAAAAUGUTT against Slc1a2	0.202
GGAGCUAGCUAGAACAAGUTT against Slmap	1.58
CCGUCCGAUGAAAAACAGGTT against Prm1	-0.128
GGAGGCAGCUCCUAUGAUGTT against Rbm28	0.378
CCACUAAUCUUCUUCUACATT against Olfr1311	-2.08 (active)
GGAAGAAGGAACAUGAUCUTT against Mrpl52	-0.928
CGCAGAGAGUAGAAAAUUGTT against Pdia5	-0.428
CGUGGCUAAACAAAGAGCUTT against Sass6	-0.841
GGAGCUGUAUGAGAUAGAGTT against Zfp566	4.15 (active)
GGUCGAAGUAUUGGAAAAUTT against Hesx1	-1.71
GCUACUGCCGGAAUUUGGUTT against Tiam1	0.497

Sequence	z-score
CCGUAAGCUGUCUCUUUGUTT against Pla2g4c	-1.97
GGCAUAGCUCAGUGAUAGCTT against Tmem19	0.117
GGCUCAAGGUUUUCUCUACTT against Olfr710	-0.0341
GGAAUUGGUCUAUAUGCGUTT against Il2ra	-1.02
GGCCCUCUGAGAUUAAUGUTT against Nfkbid	2.58 (active)
GCAAUCUAUAAGAGGUACATT against Axin2	1.79
GCCAUGUCAAUCAAUCACUTT against Nucks1	-2.57 (active)
GGAGCUGAACCUGAGCUAUTT against Tlr9	-0.341
GGAACAUUUCUGGAUUGUUTT against Muc1	-0.503
CCUGGGAGCCUAUUAUUCUTT against Ndufb10	-0.032
GGAUUCCCUGUAUGCCCAATT against Rpl36al	-0.23
GGUCUGAUUGUCCUCUCUUTT against Slc35b4	3.25 (active)
CCGAGAUUGCCUGUUUGGUTT against Rnf144b	2.08 (active)
GGUUACUAUGGAGACCUGGTT against Mia	0.429
CGUGACUAUUCUGAUAAGUTT against Arl15	0.134
CGUACAUCAGAAUGUUAAUTT against Fkbp4	1.46
GCAGCCUUGUUUCAGUUCUTT against Fam43a	0.765
GCACUUGUGACUUAUUGGATT against Vmn2r-ps11	0.506
GGACACAAGUUUUCAGAUCTT against Elmod2	3.02 (active)
CGACAAGCUGUACCUCUACTT against Rfx5	3.41 (active)
CGCAAUUCAGGUACCAAAUTT against Ndufv1	-0.0623
CGAGAAUAUUCGCCCAACCTT against Erbb3	0.682

Sequence	z-score
GCUAACCAUGUGACAAUAATT against Timm8a1	-1.39
CCAGACCAUUAACUUGAUUTT against Lsm8	-0.739
GGUCCCAGUCAUUAUCCACTT against Gdap1l1	2.43 (active)
GGACAAGAAGAAAGAAAAGTT against Tmbim6	-1.07
GGGCAUGAUUUUCACUUCCTT against Gpr150	0.79
GGAUAAGGAGAUGAAUUCCTT against Aard	1.01
GGAAUAUCACUUCCAUACATT against Ntrk3	0.587
CCUCUUAAAACAAUACCAATT against Olr1	1.37
GGCACUACUAAGAACCUUATT against Tmem69	0.728
GGUAUGAUGAUUGUUAGAUTT against Phf20	0.141
CCCAAAGCUAUCAUAUCAATT against Aff4	0.508
CCAGUGCAGGACCUCAUUUTT against Sod1	-2.06 (active)
GGAUCCUCGGACUAAAAGUTT against Pnma1	-0.228
GCACAGAGGAUGUACGUUATT against Cstad	-0.665
GGAAUCAUUGACGUAAUCATT against Chil3	1.99
GUGAAGGCCCAUGGCAAGATT against Hbb-b1	-0.235
CCUUAUGUCCCUAAGGCUATT against Mbd3	-0.109
CGUAGCUGUAAUUCUUCAGTT against Pcdhgb2	2.02 (active)
GGGCUGGAGUCUGAUACAUTT against Rbm5	3.39 (active)
GGGUGAUAAAAUUCAGAUUTT against Gpr88	2.07 (active)
GGACUCCUACAUGAUUGCUTT against Slc52a2	-0.362
GGAUGUCUUUGUUCACCAGTT against Ybx2	-0.267

Sequence	z-score
GGAUCUUUUAGCUAACCUATT against Tesk2	1.84
GGCAUAUACACAAUUGAUATT against Arsk	-1.27
CGCAAGAUCCUCAAACGAGTT against Proc	-0.358
GGUUAUAGAUGUAAAGUCUTT against Isg20l2	-0.847
GGAAGUGGAAGUUCUGAAGTT against Tsc22d1	-0.886
GCUGUCUCAAUCACCCUAATT against Olfr1427	-1.23
GGAGCUCAAGAACAGGAUGTT against Clec3b	-0.0394
GGACCAGACAGGAAGUAUUTT against Snx20	2.3 (active)
GGUGACUGACAGCUGCCAATT against Prima1	0.0318
CGGACACAUGAUUGUCUUCTT against Npas1	1.25
GGGCAAAUUAGAGACCAAGTT against Nwd2	0.692
GGCAAUUGUCUCAUUCUGATT against Olfr631	0.806
GGCAGAAAACAAGAUAAAGTT against Eif4h	-0.325
GCUCUACCUUCGCUGGAAATT against Slc7a6	2.17 (active)
GGACUGCUUUUUUUACUCATT against Mta2	-2.07 (active)
GCAGAAAAACCUGUGAAAATT against Pcnp	1.57
CGAGCUGAACAGAAUGAUATT against Krt85	0.265
GGACCAUGCUGGAUACUAUTT against Yrdc	1.74
GGUGUCUCUGAAUGAUGGCTT against 1810009J06Rik	0.499
GCAGUACUAAGGAAGAUAUTT against Nudcd1	-0.842
GGCCAGAAUGUAUAAAGCUTT against Mboat7	-1
GGAGGUGAAGCUCAUUGUCTT against Ildr1	-0.165

Sequence	z-score
CGAAAAAAAUCCAAGUCAATT against Akap12	-0.28
GGUGAUUCACAUAACAGGCTT against Npas3	2.05 (active)
CCAAGACUCUUUAUUCAACTT against Rasip1	0.774
GGUUUUAAAGCACUUUGUATT against Jazf1	0.288
CGACUUGAUUUCAAAACAUTT against Fbxl13	-0.981
GCUAGUCAGAAGAAGUACUTT against Actrt2	-0.402
GCCCUGUACCUUUUAGCUUTT against Olfr704	-0.306
GGCCAAGUCUGGAAUCACUTT against Angel2	-2.42 (active)
GCUCUAAAUGAACAUCUCATT against Snai3	0.322
GGCCAGGAGAAGAAGAUACTT against Tet2	-0.261
GGUGGAGGAACGAAAGUUUTT against Ribc1	0.625
GGCAACCAUAGACGAUGAATT against Rerg	-2.38 (active)
GGAGAUGAAAAGAGAAAUCTT against Cct6b	2.41 (active)
GGAACAUUCUAGAAUCUGUTT against Rps6kb2	0.986
GGAUUUAUUUAUGUCUUCCTT against Slc17a1	0.0643
GGGACUAAGAUGAAGCUGATT against Fam43a	-2.18 (active)
GGAUGUACACAGAAGGCCATT against Sucnr1	3.47 (active)
GGAGCUCAUAGACCAGCUUTT against Necab3	0.371
GCGAUGAUAAGUGCCUGGUTT against Stk31	-1.58
